Assay results taken from the supplement of paper PMC6522484.
Several values for one entry are separate records, joined by “and”; a condition that tells them apart may be missing. Identical values can stand only once. Counter-ions that a name gives are not always drawn. ± gives the standard deviation of the averaged measurements.

Columns and labels:
DLD1 [1] = test: cell viability (CellTiter-Glo) relative to plate median (fraction of plate median); higher = more viable cells; details: 10 µM, treatment time 24 h
Summary of the method: (§1)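 Kinase inhibitor library compounds were added at a final 10 µM for 24 h to colorectal cancer cells in 384-well plates, 24 h after seeding. The cells stably expressed lentiviral TCF/Wnt firefly luciferase reporters. Firefly luciferase and CellTiterGlo luminescence came from parallel plates, and each well was normalised to its plate median (webcellHTS2, additive, untransformed), averaged over two independent replicates.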

HCT116 [2] = test: as above; details: 10 µM; treatment time 24 h; reporter: TCF4/Wnt
Summary of the method: as §1

SW480 [3] = test: as above; details: 10 µM; treatment time 24 h; reporter: 7TFP
Summary of the method: as §1

DLD1 [4] = test: TCF/Wnt firefly luciferase reporter signal relative to plate median (fraction of plate median); higher = higher Wnt reporter signal; details: 10 µM, treatment time 24 h
Summary of the method: as §1

HCT116 [5] = test: as above; details: 10 µM; treatment time 24 h; reporter: TCF4/Wnt
Summary of the method: as §1

SW480 [6] = test: as above; details: 10 µM; treatment time 24 h; reporter: 7TFP
Summary of the method: as §1

| Compound | cell viability (DLD1 [1]; reporter: 7TFP) | cell viability (DLD1 [1]; reporter: TCF4/Wnt) | cell viability (HCT116 [2]) | cell viability (SW480 [3]) | TCF/Wnt firefly luciferase reporter signal (DLD1 [4]; reporter: 7TFP) | TCF/Wnt firefly luciferase reporter signal (DLD1 [4]; reporter: TCF4/Wnt) | TCF/Wnt firefly luciferase reporter signal (HCT116 [5]) | TCF/Wnt firefly luciferase reporter signal (SW480 [6]) |
| --- | --- | --- | --- | --- | --- | --- | --- | --- |
| Nc1nccc(Oc2ccc(NC(=O)c3c[nH]cc(-c4ccc(F)cc4)c3=O)cc2F)c1Cl | 1.16 ± 0.22 | 1.01 ± 0.069 | 1.12 ± 0.2 | 0.886 ± 0.018 | 1.07 ± 0.17 | 0.826 ± 0.016 | 0.766 ± 0.32 | 0.549 ± 0.27 |
| COc1cc2c(Nc3ccc(NC(=O)c4ccccc4)cc3)ncnc2cc1OCCCN1CCOCC1 | 0.8075 ± 0.005 | 0.872 ± 0.042 | 1.01 ± 0.041 | 1.11 ± 0.021 | 1.13 ± 0.085 | 1.19 ± 0.2 | 1.42 ± 0.23 | 1.43 ± 0.057 |
| Cc1nc(Nc2ncc(C(=O)Nc3c(C)cccc3Cl)s2)cc(N2CCN(CCO)CC2)n1 | 0.774 ± 0.11 | 0.898 ± 0.13 | 1.01 ± 0.035 | 1.06 ± 0.071 | 0.54 ± 0.063 | 0.487 ± 0.031 | 0.706 ± 0.078 | 0.615 ± 0.07 |
| CN1CCN(c2ccc3nc(-c4c(N)c5c(F)cccc5[nH]c4=O)[nH]c3c2)CC1 [Dovitinib Dilactic acid (TKI258 Dilactic acid)] | 0.857 ± 0.19 | 0.956 ± 0.041 | 0.967 ± 0.13 | 1.17 ± 0.035 | 1.1 ± 0.099 | 1.16 ± 0.16 | 0.784 ± 0.52 | 1.09 ± 0.69 |
| C#Cc1cccc(Nc2ncnc3cc(OCCOC)c(OCCO)cc23)c1 | 0.923 ± 0.073 | 0.988 ± 0.045 | 1.22 ± 0.064 | 0.961 ± 0.013 | 0.821 ± 0.11 | 0.819 ± 0.14 | 0.804 ± 0.012 | 1.05 ± 0.098 |
| Cc1ccc(-n2nc(C(C)(C)C)cc2NC(=O)Nc2ccc(OCCN3CCOCC3)c3ccccc23)cc1 [BIRB 796 (Doramapimod)] | 1.15 ± 0.057 | 1.12 ± 0.17 | 1.06 ± 0.096 | 0.975 ± 0.064 | 0.984 ± 0.0028 | 1.05 ± 0.17 | 1.18 ± 0.22 | 1.07 ± 0.078 |
| Clc1ccc(Nc2nnc(Cc3ccncc3)c3ccccc23)cc1 [Vatalanib dihydrochloride (PTK787)] | 0.9675 ± 0.0021 | 0.978 ± 0.011 | 1.08 ± 0.13 | 0.925 ± 0.011 | 0.852 ± 0.038 | 0.965 ± 0.13 | 0.899 ± 0.11 | 0.957 ± 0.089 |
| CCOc1cc2ncc(C#N)c(Nc3ccc(OCc4ccccn4)c(Cl)c3)c2cc1NC(=O)/C=C/CN(C)C [Neratinib (HKI-272)] | 0.817 ± 0.03 | 0.877 ± 0.1 | 0.982 ± 0.083 | 0.541 ± 0.72 | 0.521 ± 0.3 | 0.763 ± 0.05 | 0.53 ± 0.33 | 0.508 ± 0.7 |
| CNC(=O)c1cc(COc2nnc(Nc3ccc(Cl)cc3)c3ccoc23)ccn1 [Telatinib (BAY 57-9352)] | 1.13 ± 0.23 | 0.987 ± 0.033 | 1.05 ± 0.079 | 0.972 ± 0.024 | 1.32 ± 0.05 | 1.09 ± 0.13 | 1.08 ± 0.25 | 1.08 ± 0.14 |
| O=C(c1ccc(/C=C/c2n[nH]c3ccccc23)cc1)N1CCNCC1 | 1.16 ± 0.021 | 1.14 ± 0.071 | 0.944 ± 0.093 | 1.09 ± 0.035 | 1.26 ± 0.6 | 1.46 ± 0.65 | 1.45 ± 0.45 | 1.53 ± 0.2 |
| CNC(=O)c1ccc(C)c(-n2c(C)cc(OCc3ccc(F)cc3F)c(Br)c2=O)c1 | 1.07 ± 0.057 | 1.015 ± 0.0071 | 1.05 ± 0.035 | 0.868 ± 0.047 | 1.17 ± 0.24 | 1.02 ± 0.061 | 0.81 ± 0.046 | 1.02 ± 0.11 |
| CCc1cnn2c(NCc3ccc[n+]([O-])c3)cc(N3CCCC[C@H]3CCO)nc12 | 0.985 ± 0.13 | 1.06 ± 0.021 | 0.809 ± 0.27 | 1.34 ± 0.042 | 0.462 ± 0.029 | 0.304 ± 0.03 | 0.128 ± 0.063 | 0.61 ± 0.33 |
| CN(C[C@@H]1COCCO1)S(=O)(=O)Nc1ccc2ccc3ncc(-c4cnn(C)c4)cc3c(=O)c2c1 | 0.907 ± 0.053 | 0.888 ± 0.044 | 0.926 ± 0.15 | 0.9835 ± 0.0064 | 0.96 ± 0.1 | 1.07 ± 0.035 | 0.972 ± 0.39 | 1.02 ± 0.36 |
| COc1ccc(COc2cc3oc(=O)c4cc(C(C)O)ccc4c3cc2OC)cc1 (stereo unspecified) [Palomid 529] | 1.08 ± 0.028 | 1.09 ± 0.021 | 1.12 ± 0.092 | 0.877 ± 0.044 | 1.1 ± 0.021 | 1.16 ± 0.099 | 1.2 ± 0.37 | 1.07 ± 0.099 |
| COc1cc2nccc(Oc3ccc(NC(=O)NC4CC4)c(Cl)c3)c2cc1C(N)=O [E7080 (Lenvatinib)] | 1.07 ± 0.085 | 0.932 ± 0.069 | 1.06 ± 0.11 | 0.966 ± 0.062 | 1.44 ± 0.078 | 1.2 ± 0.05 | 1.31 ± 0.3 | 0.927 ± 0.34 |
| CC(C)(O)CC(=O)NCCn1ccc2ncnc(Nc3ccc(Oc4cccc(C(F)(F)F)c4)c(Cl)c3)c21 | 1.04 ± 0.16 | 1.03 ± 0.089 | 1.17 ± 0.14 | 0.959 ± 0.058 | 1.16 ± 0.15 | 1.07 ± 0.18 | 0.902 ± 0.27 | 0.879 ± 0.5 |
| CCS(=O)(=O)N1CC(CC#N)(n2cc(-c3ncnc4[nH]ccc34)cn2)C1 | 1.025 ± 0.0071 | 1.02 ± 0.021 | 1.22 ± 0.092 | 0.943 ± 0.0014 | 1.09 ± 0.16 | 0.764 ± 0.18 | 0.974 ± 0.11 | 0.985 ± 0.021 |
| CNC(=O)c1ccccc1Nc1nc(Nc2ccc(N3CCOCC3)cc2OC)ncc1Cl | 0.8225 ± 0.00071 | 0.933 ± 0.069 | 0.895 ± 0.049 | 1.02 ± 0.073 | 0.638 ± 0.0099 | 0.823 ± 0.17 | 1.22 ± 0.28 | 1.08 ± 0.014 |
| COc1ccc(-c2cc3c(C)nc(N)nc3n([C@H]3CC[C@H](OCCO)CC3)c2=O)cn1 | 0.889 ± 0.028 | 0.944 ± 0.028 | 0.68 ± 0.15 | 1.1 ± 0.099 | 0.348 ± 0.096 | 0.533 ± 0.056 | 0.591 ± 0.039 | 0.725 ± 0.043 |
| C[C@@H]1CCN(C(=O)CC#N)C[C@@H]1N(C)c1ncnc2[nH]ccc12 | 1.02 and 1.09 | 1.07 and 1.1 | 1.21 and 1.14 | 0.9 and 0.972 | 1.06 and 1.04 | 0.874 and 0.875 | 1.18 and 1.36 | 0.736 and 0.979 |
| O=C1NC(=O)/C(=C/c2ccc3nccc(-c4ccncc4)c3c2)S1 | 0.973 ± 0.038 | 1.07 ± 0.071 | 0.597 ± 0.061 | 1.02 ± 0.13 | 0.312 ± 0.018 | 0.564 ± 0.29 | 0.417 ± 0.25 | 0.572 ± 0.07 |
| NC(=O)c1ccc(-c2nc(-c3ccccn3)c(-c3ccc4c(c3)OCO4)[nH]2)cc1 | 0.936 ± 0.16 | 0.968 ± 0.014 | 1.09 ± 0.035 | 0.829 ± 0.037 | 0.99 ± 0.043 | 1.2 ± 0.085 | 1.21 ± 0.085 | 0.944 ± 0.15 |
